The sample as a whole holds a higher share of hits than the screen did.
KDM5B inh – Primary screen for KDM5B Histone Demethylases FDH-coupled qHTS. Lysine-specific demethylase 5B (Homo sapiens), Q9UGL1. KDM5B demethylase, FDH-coupled NADH fluorescence (FDH is formaldehyde dehydrogenase). Potency, µM (top dose mostly 57.7 µM), hits mostly inhibitors. 2.6% of 220,000 active. AID 1347165, 2019; active = well fitted inhibition curve with a large enough effect; also: 0% is about no effect; nearly all actives have a fitted effect of over 70% in size
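Coupled FDH/NAD⁺ fluorescence readout. KDM5BΔAP 200 nM final; compound titration, 10 min RT preincubation; substrate mix 12.5 µM H3K4me3, 25 µM 2-OG, 50 µM Fe(II), 100 µM ascorbate, 0.25 mM NAD⁺, 0.25 U/mL FDH; ΔRFU over 30 min.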
* marks the source's active call; other numbers are inactive results; ! = not active in a repeat. Potency is read from the fitted curve at half-maximal effect.

Screening O=C(OCc1cc(-c2ccc(Cl)cc2)no1)c1cc(Br)c[nH]1 returned KDM5B inh inactive.
`O=C(NC1CCN(c2cc(-c3ccc(F)cc3)[nH]n2)CC1)c1cnccn1` gave KDM5B inh inactive.
Screening O=C(O)CNC(=O)Cn1ccc2cc(OCc3ccccc3)ccc21 returned KDM5B inh inactive.
Screening O=C1NCC2(CCN(Cc3ccsc3)CC2)Oc2ccccc21 returned KDM5B inh inactive.
Screening CN1C(=O)[C@H]2CN(Cc3ccc(F)c(Cl)c3)C[C@H]2C1=O returned KDM5B inh inactive.
Cc1ccccc1CN1Cc2nc(-c3cnn(Cc4ccccc4)c3)ccc2OCC1=O was read as KDM5B inh inactive.
O=C(c1cccc2[nH]ccc12)N1CCC(N2C(=O)C3(CCCCC3)C2c2ccncc2)CC1 (configuration not stated) was read as KDM5B inh 22µM*.
For COc1cccc(-c2nc(SCc3cc(=O)c4cc(C)cc(C)c4[nH]3)n[nH]2)c1 the results were KDM5B inh inactive.
Cc1ccccc1-n1nc(C)c(CCC(=O)NCC2CC2)c1Oc1cccc(F)c1 was read as KDM5B inh inactive.
CC1CCCN(c2ccc3ncccc3c2[N+](=O)[O-])C1 (configuration not stated) was read as KDM5B inh inactive.
`Cc1cc2oc(C(=O)Nc3nnc(CC(C)C)s3)cc(=O)c2cc1C` gave KDM5B inh inactive.
`CCCNC(=O)N1CCCCCCN(C)C(=O)CC1` gave KDM5B inh inactive.
O=C(NCc1cccs1)c1cc2ccccc2[nH]1 was read as KDM5B inh inactive.
O=c1cc(N2CCOCC2)oc2c(-c3ccccc3O)nccc12 was read as KDM5B inh inactive.
`Cc1oc(-c2ccccc2)nc1CC(=O)Nc1ccccn1` gave KDM5B inh inactive.
`CCCNC(=O)c1cc(-c2cccnc2)nc2ccccc12` gave KDM5B inh inactive.
Screening CCc1ccc(-c2noc(CCC(=O)Nc3ccccc3N3CCOCC3)n2)cc1 returned KDM5B inh inactive.
O=C(NCCC1=CCCCC1)c1cc2n(n1)CC(c1ccc(Cl)cc1)OC2 (configuration not stated) was read as KDM5B inh inactive.
`Cn1ccnc1-c1ccc(N2CCCC(CO)(CCOc3ccccc3)C2)nn1` (configuration not stated) gave KDM5B inh 32µM*.
CCC1CN(CC(=O)Nc2cc(C)cc(C)c2)c2ccccc2S1 (configuration not stated) was read as KDM5B inh inactive.
For CN(CC(=O)NC(=O)NC1CCCCC1)C(c1ccccc1)c1ccccc1 the results were KDM5B inh inactive.
Cc1ccc2cc(C(=O)N3CCN(S(=O)(=O)c4cccs4)CC3)[nH]c2c1 was read as KDM5B inh inactive.
For CCC1CN(C(=O)Cn2cnc3sccc3c2=O)CCO1 (configuration not stated) the results were KDM5B inh inactive.
For COc1ccc(CNC(=O)c2nc(-c3ccccc3OC)cc3c2ccn3C)cc1OC the results were KDM5B inh inactive.
Screening CS(=O)(=O)N1CCC(NS(=O)(=O)c2ccc(F)cc2Cl)CC1 returned KDM5B inh inactive.
COc1ccc2[nH]c3c(c2c1)CCNC31CCN(C(=O)c2ccccn2)CC1 was read as KDM5B inh inactive.
Screening O=C1CN(Cc2ccc(-c3cnc4c(OCc5ccccc5)nccn34)cc2)CCN1 returned KDM5B inh 35µM*.
`O=C(Nc1ccc(Oc2ccccc2)cc1)O[C@@H]1CO[C@H]2[C@@H]1OC[C@@H]2NC(=S)Nc1cccc2ccccc12` gave KDM5B inh 32µM*.
For O=C(NCCCN1CCCC1=O)c1ccc(-c2ccc(N3CCSCC3)nc2)cc1 the results were KDM5B inh inactive.
Screening COc1ccccc1C(=O)N1CCC(C(NC(=O)c2cccs2)C(=O)N2CCCCC2)CC1 (configuration not stated) returned KDM5B inh inactive.
CC(NC(=O)c1ccc2c(c1)NC(=O)CS2)c1ccc(F)cc1F (configuration not stated) was read as KDM5B inh inactive.
O=C(Nc1ccc(Cl)cc1Cl)c1cccn2cncc12 was read as KDM5B inh inactive.
Screening Cc1cccc(OCC(=O)N[C@@H]2CN(c3ccncn3)C[C@H]2CN(C)C)c1 returned KDM5B inh inactive.
COc1ccc(/C=C2\Oc3cc(OC(=O)C(C)(C)C)ccc3C2=O)c(OC)c1OC was read as KDM5B inh inactive.
COc1cccc(CN2Cc3nc(-c4cc(Cl)ccc4OC)ccc3OCC2=O)c1 was read as KDM5B inh 35µM*.
Cn1c(=O)[nH]c(=O)c2c1nc(N1CCN(Cc3ccc(Cl)cc3)CC1)n2Cc1ccccc1F was read as KDM5B inh inactive.
Screening COc1ccccc1Cn1c(-c2cccc(Cl)c2)nc(C)c(CCO)c1=O returned KDM5B inh inactive.
For CC(=O)Nc1cc(-c2cn(C)c(=O)n3cc(CN4CC[S+](=O)([O-])CC4)nc23)ccn1 the results were KDM5B inh 35µM*.
Screening COc1ccc(-c2nc(CS(=O)CC(=O)NCc3ccccc3)c(C)o2)cc1 (configuration not stated) returned KDM5B inh inactive.
For N#Cc1ccc(CN2CCC3(CC2)CC(=O)c2ccccc2O3)cc1 the results were KDM5B inh 32µM*.
Screening CC1=C[C@@H](CN2CCC[C@H]2CO)[C@H](C(C)C)C[C@H]1Cc1nnc(-c2ccc(N(C)C)cc2)o1 returned KDM5B inh 11µM*.
O=C(Nc1ccccc1F)C1C(c2ccccc2)C1(Cl)Cl (configuration not stated) was read as KDM5B inh inactive.
Screening COc1ccc(S(=O)(=O)N2CC(Oc3ccccc3-c3noc(C)n3)C2)cc1 returned KDM5B inh inactive.
For NC(=O)c1cccc(-c2cc3c(cn2)CN(Cc2ccccc2)CCN3)c1 the results were KDM5B inh 32µM*.
`Cn1c(=O)c2c(ncn2CC(=O)Nc2ccccc2C(=O)NC2CCCCC2)n(C)c1=O` gave KDM5B inh inactive.
Screening CN1CCN(c2ccc(NC(=O)CCc3ncc(-c4ccc(Cl)cc4)o3)cc2)CC1 returned KDM5B inh inactive.
O=C(NCc1ccc(F)cc1)c1nc(-c2ccc(Cl)cc2Cl)c2cnccn12 was read as KDM5B inh 56µM*.
`Cc1ccc(C(=O)OCc2ccc(C#N)cc2)cc1O` gave KDM5B inh inactive.
For O=C(C1CCCC1)N1CCC2(CCCN(Cc3cccc(F)c3F)C2)C1 (configuration not stated) the results were KDM5B inh inactive.
`CC[C@@H]1[C@H](NC(=O)c2cccc(N3CCS(=O)(=O)CC3)c2)[C@@H]2CCO[C@H]12` gave KDM5B inh 22µM*.
For CN(CC(=O)NC(N)=O)c1ccc(C(C)(C)C)cc1 the results were KDM5B inh inactive.
CCOc1ccc(C(=O)NCCn2ccn3nc(-c4cc(C)ccc4C)cc3c2=O)cc1 was read as KDM5B inh inactive.
Screening Cc1nc(C#N)c(N2CCN(C(=O)CN(C)C(C)C(C)(C)C)CC2)o1 (configuration not stated) returned KDM5B inh inactive.
`COc1ccc(Cl)cc1C(=O)N1CCN(C(=O)c2nnn3c2COC(c2ccccc2)C3)CC1` (configuration not stated) gave KDM5B inh inactive.
Screening CS(=O)(=O)N1CCC(C2CCN(C(=O)c3ccc4c(c3)OCO4)C2)CC1 (configuration not stated) returned KDM5B inh inactive.
For O=C1CC2(CCN(CC3CCNC3)C2)Nc2ccccc2N1 (configuration not stated) the results were KDM5B inh 112µM*.

Compound activity (PubChem)
